This is an account of results in PubChem BioAssay AID1030 (National Center for Advancing Translational Sciences (NCATS), 2008).

Structures are written as SMILES. Screen size: about 220,000 compounds; about 16,000 (7.3%) were called active. A call without a number means that no potency is given here. Another 25% or so got no clear call; they are omitted. The call rests on the fitted dose curve; in most records, active means well fitted inhibition curve with a large enough effect (not every such curve was filed as active); inconclusive means small, poorly fitted or top-dose-only effect, or another doubt; inactive means no such curve, though single readings can be large or run the other way. The full list was thinned out, with actives kept by preference.
Potency means the concentration at half of the fitted maximal effect.

In this assay the target is Aldehyde dehydrogenase 1A1 (Homo sapiens) (UniProt P00352). Briefly: qHTS Assay for Inhibitors of Aldehyde Dehydrogenase 1 (ALDH1A1). The conditions noted are these: Purified ALDH1A1, NADH fluorescence, propionaldehyde substrate; series mostly up to 75.3 µM.
Sequence of Aldehyde dehydrogenase 1A1 (Homo sapiens) (P00352 whole entry, looked up): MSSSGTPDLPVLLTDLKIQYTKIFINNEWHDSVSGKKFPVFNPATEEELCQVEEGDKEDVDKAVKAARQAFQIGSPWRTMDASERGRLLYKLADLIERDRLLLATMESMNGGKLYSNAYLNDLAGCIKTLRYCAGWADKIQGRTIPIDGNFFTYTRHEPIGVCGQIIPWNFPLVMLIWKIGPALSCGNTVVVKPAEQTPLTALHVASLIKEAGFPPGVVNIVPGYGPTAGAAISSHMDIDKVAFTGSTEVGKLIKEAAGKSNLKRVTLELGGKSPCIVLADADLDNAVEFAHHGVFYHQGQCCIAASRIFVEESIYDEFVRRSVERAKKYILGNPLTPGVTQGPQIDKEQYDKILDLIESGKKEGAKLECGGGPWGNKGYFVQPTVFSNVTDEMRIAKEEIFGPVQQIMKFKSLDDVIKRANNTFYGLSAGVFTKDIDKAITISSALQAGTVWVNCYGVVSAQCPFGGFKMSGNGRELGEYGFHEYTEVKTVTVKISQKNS
As to `O=C1NC(=O)N(c2ccc(F)cc2)C(=O)/C1=C/c1ccc2c(c1)CCCN2Cc1ccccc1`, the Potency is 0.158 µM (active).
As for `c1ccc(CN2CC[C@@]3(CCCNC3)C2)cc1`, the entry is “inactive”; as for `Fc1ccc(C(OCCN2CCN(C/C=C\c3ccccc3)CC2)c2ccc(F)cc2)cc1`, “inactive”; as for `CCOC(=O)CC1=C(C(=O)OCC)C2(C(=O)N1)C(C(=O)OC)=C(N)Oc1ccccc12` (configuration not stated), “inactive”.
The same measure for `O=C1C2(Cl)C3(Cl)C4(Cl)C(Cl)(Cl)C5(Cl)C3(Cl)C1(Cl)C5(Cl)C24Cl` (configuration not stated): “inactive”.
The same measure for `ClCCBr`: “inactive”.
On to `CC(=O)Cc1ccc(OC(C)C)cc1`, for which the Potency entry is “inactive”.
On to `ClC(Cl)=C(Cl)C(Cl)=C(Cl)Cl`, for which the Potency result is “inactive”.
As for `Cc1ccc(-c2cc(C(=O)N3CCC4(CC3)OCCO4)no2)cc1`, the entry is “inactive”; as for `CO[C@@H]1C[C@@H](C[C@H]2CC[C@H](C)[C@@H]([C@@H](C)C(=O)O)O2)O[C@]2(O[C@](C)([C@H]3CC[C@@](C)(C4OC([C@H]5O[C@@](O)(CO)[C@H](C)C[C@@H]5C)C[C@@H]4C)O3)C[C@H]2C)[C@@H]1C` (some centres not stated), “inactive”; as for `CC(=O)CC(C)C`, 12.6 µM (active).
The same measure for `COc1ccc2c3c1O[C@H]1C[C@@H](O)C=C[C@@]31CCN(C)C2`: “inactive”; for `CC(C)(O)c1[se]c2ccccc2c1I`: “inactive”; for `COc1cc(C(=S)N2CCOCC2)ccc1O`: 18.9 µM (active).
The same measure for `COc1ccc(C(=O)C2CCCN(Cc3ccc(C)s3)C2)cc1OC` (configuration not stated): “inactive”; for `CCOc1ccc(C2SCC(=O)Nc3c2c(C)nn3C2CCOC(C)(C)C2)cc1` (configuration not stated): “inactive”; for `N#CC1=C(N)Oc2c(c(=O)oc3ccccc23)C1c1ccccc1OC(=O)c1cccs1` (configuration not stated): “inactive”.
With `CCC/C(=N\O)c1c[nH]c2ccccc12`, the Potency result was “inactive”.
The same measure for `CCOC(=O)C1=C(C)OC(N)=C(C(=O)OC)C12C(=O)Nc1ccc(Br)cc12` (configuration not stated): “inactive”; for `C=CCN1CCC23c4c5ccc(O)c4O[C@H]2C(=O)CC[C@@]3(O)C1C5` (some centres not stated): “inactive”; for `CN(C)c1nc(N(C)C)nc(N(C#N)CCCl)n1`: 6.31 µM (active).
As for `COc1ccc(CCn2c(O)c(C=NC3CC3)c(=O)[nH]c2=O)cc1OC`, the entry is “inactive”; as for `CCN1C[C@@]2(COC)CC[C@H](OC)[C@]34[C@@H]1[C@]1(OCO[C@@]15C[C@@H](OC)C1C[C@H]3[C@H]5[C@@H]1OC)[C@H](O)[C@@H]24`, “inactive”.
The same measure for `COC(=O)N(c1ccc(OC)cc1)P1(=S)OCCC(C)O1` (configuration not stated): 2.24 µM (active); for `Cc1ccsc1C(=O)C1CCCN(Cc2ccc(O)cc2)C1` (configuration not stated): “inactive”.
For `COC(=O)CN1C(=O)C2(C(C(=O)OC)=C(N)Oc3ccccc32)C2=C1CC(C)(C)CC2=O` (configuration not stated), the Potency is 1 µM (active).
As for `CCCOC(=O)C1C2c3ccccc3C(c3ccccc32)C1C(=O)O` (configuration not stated), the entry is “inactive”.
